Source: the supplement of paper PMC13380429

Test system: Vero E6 infected with SARS-CoV-2
Assay: SARS-CoV-2 infection rate relative to infected DMSO; higher = more infection, active = 60 or less
Settings: 24 h

**Q.** Which SARS-CoV-2 infection rate does the source give for `COc1cc2c(cc1OC)CC(=O)N(CCCN(C)C[C@H]1Cc3cc(OC)c(OC)cc31)CC2` [ivabradine] (10 µM) here?
**A.** 112% (inactive)

**Q.** With `CN1CCC(=C2c3ccccc3CCn3c(C=O)cnc32)CC1` [alcaftadine] (10 µM) as the compound, how does the SARS-CoV-2 infection rate read?
**A.** 93.5% (inactive)

**Q.** For `C=CC(=O)N1CCC(Oc2cc3c(Nc4ccc(Cl)c(Cl)c4F)ncnc3cc2OC)CC1` [poziotinib] (10 µM), which SARS-CoV-2 infection rate is on record?
**A.** 108% (inactive)

**Q.** For `c1ccc2c(Cc3c[nH]c4ccccc34)c[nH]c2c1` [3,3'-diindolylmethane] (10 µM), which SARS-CoV-2 infection rate is on record?
**A.** 113% (inactive)

**Q.** Which SARS-CoV-2 infection rate does the source give for `Cc1cccc(C)c1NC(=O)CN1CCCCCC1` [pincainide] (10 µM) here?
**A.** 106% (inactive)

**Q.** For `CN(C)CCOC(C)(c1ccccc1)c1ccccn1` (stereo unspecified) [doxylamine] (10 µM), which SARS-CoV-2 infection rate is on record?
**A.** 96% (inactive)

**Q.** `CCN1C[C@]2(COC(=O)c3ccccc3N3C(=O)C[C@H](C)C3=O)CC[C@H](OC)[C@@]34[C@@H]5C[C@H]6[C@H](OC)[C@@H]5[C@](O)(C[C@@H]6OC)[C@](O)([C@@H](OC)[C@H]23)[C@@H]14` [methyllycaconitine] (10 µM) was tested. Which SARS-CoV-2 infection rate did it give?
**A.** 110% (inactive)

**Q.** How did the SARS-CoV-2 infection rate turn out when `OC[C@H]1O[C@@H](O[C@@H]2[C@@H](CO)OC(O)(CO)[C@H]2O)[C@H](O)[C@@H](O)[C@H]1O` (mixture of isomers) [lactulose] (10 µM) was run?
**A.** 97.5% (inactive)

**Q.** `C#C[C@]1(O)CC[C@H]2[C@@H]3CCC4=CC(=O)CC[C@@H]4[C@H]3C(=C)C[C@@]21CC` [etonogestrel] (10 µM) was tested. Which SARS-CoV-2 infection rate did it give?
**A.** 90.5% (inactive)

**Q.** How did the SARS-CoV-2 infection rate turn out when `O=C1c2cccc(O)c2C(=O)c2c(O)cccc21` [dantron] (10 µM) was run?
**A.** 103% (inactive)

**Q.** For `Cc1ccc2c(c1CCC(=O)O)CC[C@@H](NS(=O)(=O)c1ccc(Cl)cc1)C2` [terutroban] (10 µM), which SARS-CoV-2 infection rate is on record?
**A.** 112% (inactive)

**Q.** For `CCOC(=O)Nc1ccc(NCc2ccc(F)cc2)nc1N` [flupirtine] (10 µM), which SARS-CoV-2 infection rate is on record?
**A.** 99% (inactive)

**Q.** With `C=C1CC[C@H](O)C/C1=C/C=C1\CCC[C@]2(C)[C@@H]([C@H](C)CCCC(C)C)CC[C@@H]12` [cholecalciferol] (10 µM) as the compound, how does the SARS-CoV-2 infection rate read?
**A.** 96.5% (inactive)

**Q.** How did the SARS-CoV-2 infection rate turn out when `Nc1nc2[nH]cc(CCc3ccc(C(=O)N[C@@H](CCC(=O)O)C(=O)O)cc3)c2c(=O)[nH]1` [pemetrexed] (10 µM) was run?
**A.** 121% (inactive)

**Q.** With `CCOC(=O)C1=C(C)NC(C)=C(C(=O)OCC)C1c1ccccc1/C=C/C(=O)OC(C)(C)C` [lacidipine] (10 µM) as the compound, how does the SARS-CoV-2 infection rate read?
**A.** 106% (inactive)

**Q.** For `CC[C@H](C)[C@H](N)C1=N[C@H](C(=O)N[C@@H](CC(C)C)C(=O)N[C@H](CCC(=O)O)C(=O)N[C@H](C(=O)N[C@H]2CCCCNC(=O)[C@H](CC(N)=O)NC(=O)[C@@H](CC(=O)O)NC(=O)[C@H](Cc3cnc[nH]3)NC(=O)[C@@H](Cc3ccccc3)NC(=O)[C@H]([C@@H](C)CC)NC(=O)[C@@H](CCCN)NC2=O)[C@@H](C)CC)CS1` [bacitracin] (10 µM), which SARS-CoV-2 infection rate is on record?
**A.** 112% (inactive)

**Q.** For `CC#C[C@@H](CC(=O)O)c1ccc(OCc2cccc(-c3ccc(C(F)(F)F)cc3)c2)cc1` (10 µM), which SARS-CoV-2 infection rate is on record?
**A.** 108% (inactive)

**Q.** For `OCC(Br)(Br)Br` [tribromoethanol] (10 µM), which SARS-CoV-2 infection rate is on record?
**A.** 118% (inactive)

**Q.** `NS(=O)(=O)c1cc2c(cc1C(F)(F)F)NC(Cc1ccccc1)NS2(=O)=O` (stereo unspecified) [bendroflumethiazide] (10 µM) was tested. Which SARS-CoV-2 infection rate did it give?
**A.** 87.5% (inactive)

**Q.** `CC(C)(C)c1nc(-c2cccc(NS(=O)(=O)c3c(F)cccc3F)c2F)c(-c2ccnc(N)n2)s1` [dabrafenib] (10 µM) was tested. Which SARS-CoV-2 infection rate did it give?
**A.** 114% (inactive)

**Q.** For `Oc1ccnc2cc(Cl)ccc12` [chloroxoquinoline] (10 µM), which SARS-CoV-2 infection rate is on record?
**A.** 99.5% (inactive)

**Q.** For `CC[C@@H]1C(=O)N(C)c2cnc(Nc3ccc(C(=O)N[C@H]4CC[C@H](N5CCN(CC6CC6)CC5)CC4)cc3OC)nc2N1C(C)C` [volasertib] (10 µM), which SARS-CoV-2 infection rate is on record?
**A.** 104% (inactive)

**Q.** With `COc1cc2ncnc(Nc3ccc(Oc4ccccc4)cc3)c2cc1OC` [SRC-kinase-inhibitor-I] (0.833333 µM) as the compound, how does the SARS-CoV-2 infection rate read?
**A.** 110% (inactive)

**Q.** `CCn1nc(C)c2c1C(c1ccccc1)=NCC(=O)N2` [ripazepam] (10 µM) was tested. Which SARS-CoV-2 infection rate did it give?
**A.** 109% (inactive)

**Q.** Which SARS-CoV-2 infection rate does the source give for `Cc1cc(SCc2sc(-c3ccc(C(F)(F)F)c(F)c3)nc2C)ccc1OCC(=O)O` (10 µM) here?
**A.** 99.5% (inactive)

**Q.** Which SARS-CoV-2 infection rate does the source give for `COc1cccc(OC)c1C(=O)N[C@@H]1C(=O)N2[C@@H]1SC(C)(C)[C@@H]2C(=O)O` [methicillin] (10 µM) here?
**A.** 112% (inactive)
